From PubChem BioAssay AID1159580 (chemical genetic matrix, 2015)
Where “and” joins values, the source holds several entries; their conditions need not be identical. Identical values can stand only once. Screen size: about 5,500 compounds; about 2,000 (36%) were called active. Not shown: some 18% with an inconclusive outcome. No stated cut-off is given here; in the data, active means normalized growth mostly below about 0.91 (no sharp cut-off); inconclusive means no clear call, values can overlap the other calls; inactive means mostly above about 0.92. The list shows a part of the results.

Assay: chemical genetic growth profiling, strain panel (AID 1159580);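 further: tested at 20 µM; growth read once vehicle control cultures reached saturation at 30 °C; 1 = growth at the plate median or of vehicle wells; lower values mean less growth of the strain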
Details: S. cerevisiae deletion strains, growth OD

Measured: normalized growth

CN(C)[C@@H]1C(=O)C(C(N)=O)=C(O)[C@@]2(O)C(=O)C3=C(O)c4c(O)ccc(Cl)c4[C@@H](O)[C@H]3C[C@@H]12
inactive: locus YAL013W, strain DEP1, hits give low values 1 | locus YAL021C, strain ccr4, hits give low values 0.971 | locus YAL026C, strain drs2, hits give low values 1 | locus YAL030W, strain snc1, hits give low values 0.984 | locus YBL061C, strain skt5, hits give low values 0.98 | locus YBR009C, strain hhf1, hits give low values 1.04 | locus YBR021W, strain FUR4, hits give low values 0.945 | locus YBR023C, strain chs3, hits give low values 0.982 | locus YBR171W, strain sec66, hits give low values 0.978 | locus YBR229C, strain ROT2, hits give low values 1 | locus YBR231C, strain swc5, hits give low values 0.991 | locus YBR279W, strain paf1, hits give low values 0.994 | locus YCL011C, strain gbp2, hits give low values 1.06 | locus YCL016C, strain dcc1, hits give low values 0.964 | locus YCL029C, strain bik1, hits give low values 0.992 | locus YCL061C, strain MRC1, hits give low values 0.992 | locus YCL069W, strain vba3, hits give low values 0.997 | locus YCR088W, strain abp1, hits give low values 0.993 | locus YDL005C, strain med2, hits give low values 0.983 | locus YDL035C, strain GPR1, hits give low values 1.01 | locus YDL040C, strain nat1, hits give low values 0.992 | locus YDL074C, strain BRE1, hits give low values 0.994 | locus YDL101C, strain DUN1, hits give low values 1 | locus YDL134C, strain PPH21, hits give low values 1 | locus YDL185W, strain tfp1, hits give low values 0.984 | locus YDL192W, strain arf1, hits give low values 0.982 | locus YDR001C, strain nth1, hits give low values 0.977 | locus YDR069C, strain doa4, hits give low values 0.969 | locus YDR101C, strain arx1, hits give low values 0.999 | locus YDR137W, strain rgp1, hits give low values 0.921 | locus YDR159W, strain sac3, hits give low values 1.06 | locus YDR162C, strain NBP2, hits give low values 1.02 | locus YDR195W, strain ref2 1 | locus YDR297W, strain sur2, hits give low values 0.979 | locus YDR318W, strain mcm21, hits give low values 0.997 | locus YDR334W, strain swr1, hits give low values 0.95 | locus YDR335W, strain msn5, hits give low values 0.98 | locus YDR388W, hits give low values 0.983 | locus YDR392W, strain spt3, hits give low values 0.854 | locus YDR502C, strain sam2, hits give low values 0.981 | locus YEL003W, strain gim4, hits give low values 0.98 | locus YEL037C, strain rad23, hits give low values 0.99 | locus YEL061C, strain CIN8 (second series), hits give low values 0.988 | locus YEL061C, strain CIN8, hits give low values 1 | locus YER015W, strain faa2, hits give low values 0.988 | locus YER016W, strain bim1, hits give low values 0.994 | locus YER110C, hits give low values 0.98 | locus YER111C, strain swi4, hits give low values 0.994 | locus YER155C, strain BEM2 (second series), hits give low values 0.932 | locus YER155C, strain BEM2, hits give low values 1.01 | locus YER167W, strain BCK2, hits give low values 1.01 | locus YFR010W, strain ubp6, hits give low values 0.991 | locus YGL078C, strain dbp3, hits give low values 0.988 | locus YGL086W, strain mad1, hits give low values 0.986 | locus YGL167C, strain pmr1, hits give low values 0.988 | locus YGL173C, strain kem1, hits give low values 0.985 | locus YGL227W, strain vid30, hits give low values 0.982 | locus YGL240W, strain doc1, hits give low values 0.95 | locus YGL248W, strain PDE1, hits give low values 0.988 | locus YGL253W, strain hxk2, hits give low values 0.981 | locus YGR078C, strain PAC10, hits give low values 0.989 | locus YGR135W, strain pre9, hits give low values 0.974 | locus YGR252W, strain gcn5, hits give low values 0.879 | locus YHR013C, strain ard1, hits give low values 0.973 | locus YHR027C, strain rpn1, hits give low values 0.965 | locus YHR030C, strain SLT2, hits give low values 1 and 1.02 | locus YHR079C, strain IRE1 (second series), hits give low values 0.976 | locus YHR079C, strain IRE1, hits give low values 1.04 | locus YHR094C, strain hxt1, hits give low values 0.981 | locus YHR129C, strain ARP1, hits give low values 1.01 | locus YHR142W, strain chs7, hits give low values 0.981 | locus YHR200W, strain rpn10, hits give low values 0.987 | locus YIL066C, strain RNR3, hits give low values 1.01 | locus YIL073C, strain SPO22, hits give low values 0.992 | locus YIL125W, strain kgd1, hits give low values 0.983 | locus YIR030C, strain dcg1, hits give low values 0.98 | locus YJL092W, strain hpr5, hits give low values 0.987 | locus YJL095W, strain BCK1 (second series), hits give low values 0.98 | locus YJL095W, strain BCK1, hits give low values 0.998 and 1.03 | locus YJL115W, strain asf1, hits give low values 0.98 | locus YJL129C, strain trk1, hits give low values 0.984 | locus YJL134W, strain LCB3, hits give low values 1 | locus YJL154C, strain vps35, hits give low values 0.976 | locus YJL164C, strain tpk1, hits give low values 1 | locus YJL166W, strain qcr8, hits give low values 0.93 | locus YJL168C, strain set2, hits give low values 0.983 | locus YJL187C, strain SWE1 (second series), hits give low values 0.995 | locus YJL187C, strain SWE1, hits give low values 0.988 | locus YJR043C, strain POL32, hits give low values 0.984 | locus YJR066W, strain TOR1, hits give low values 0.97 | locus YKL009W, strain mrt4, hits give low values 1 | locus YKL068W, hits give low values 0.986 | locus YKL085W, strain MDH1 (second series), hits give low values 0.975 | locus YKL085W, strain MDH1, hits give low values 0.975 | locus YKL160W, strain elf1, hits give low values 0.93 | locus YKL190W, strain CNB1, hits give low values 1 | locus YKR001C, strain vps1, hits give low values 0.976 | locus YKR026C, strain gcn3, hits give low values 0.998 | locus YKR091W, strain srl3, hits give low values 0.98 | locus YLL001W, strain dnm1, hits give low values 0.921 | locus YLL026W, hits give low values 0.983 | locus YLL041C, strain sdh2, hits give low values 0.993 | locus YLR027C, strain aat2, hits give low values 1.01 | locus YLR039C, strain RIC1, hits give low values 0.995 | locus YLR058C, strain SHM2, hits give low values 0.998 | locus YLR102C, strain apc9, hits give low values 0.981 | locus YLR113W, strain HOG1, hits give low values 1.03 | locus YLR221C, strain rsa3, hits give low values 0.956 | locus YLR258W, strain gsy2, hits give low values 0.992 | locus YLR262C, strain YPT6 (second series), hits give low values 0.938 | locus YLR262C, strain YPT6, hits give low values 1.01 | locus YLR268W, strain sec22, hits give low values 0.954 | locus YLR320W, strain mms22, hits give low values 0.947 | locus YLR330W, strain CHS5, hits give low values 1.01 | locus YLR342W, strain FKS1 (second series), hits give low values 0.952 | locus YLR342W, strain FKS1, hits give low values 0.99 | locus YLR357W, strain rsc2, hits give low values 0.93 | locus YLR370C, strain arc18, hits give low values 0.979 | locus YLR371W, strain rom2, hits give low values 0.976 | locus YLR384C, strain iki3, hits give low values 0.975 | locus YLR418C, strain cdc73, hits give low values 0.939 | locus YML016C, strain PPZ1, hits give low values 0.999 | locus YML032C, strain rad52, hits give low values 0.988 | locus YML120C, strain ndi1, hits give low values 0.928 | locus YML124C, strain tub3, hits give low values 0.982 | locus YMR058W, strain fet3, hits give low values 0.934 | locus YMR078C, strain ctf18, hits give low values 0.982 | locus YMR125W, strain sto1, hits give low values 0.918 | locus YMR129W, hits give low values 0.989 | locus YMR205C, strain PFK2, hits give low values 0.938 | locus YMR223W, strain ubp8, hits give low values 0.977 | locus YMR231W, strain pep5, hits give low values 0.991 | locus YMR307W, strain GAS1, hits give low values 1.02 | locus YNL067W, strain RPL9B, hits give low values 0.997 | locus YNL071W, strain lat1, hits give low values 0.992 | locus YNL128W, strain TEP1, hits give low values 1.01 | locus YNL183C, strain NPR1, hits give low values 0.966 | locus YNL209W, strain ssb2, hits give low values 0.975 | locus YNL233W, strain BNI4, hits give low values 0.993 | locus YNL248C, strain rpa49, hits give low values 0.956 | locus YNL250W, strain rad50, hits give low values 0.99 | locus YNL271C, strain bni1, hits give low values 0.983 | locus YNL298W, strain CLA4, hits give low values 0.993 | locus YNL307C, strain MCK1, hits give low values 0.994 | locus YNL322C, strain KRE1 (second series), hits give low values 0.98 | locus YNL322C, strain KRE1, hits give low values 0.999 | locus YNR049C, strain mso1, hits give low values 0.978 | locus YNR052C, strain pop2, hits give low values 0.998 | locus YOL012C, strain htz1 0.761 | locus YOL147C, strain pex11, hits give low values 0.983 | locus YOR001W, strain rrp6, hits give low values 1.05 | locus YOR061W, strain CKA2, hits give low values 1 | locus YOR069W, strain VPS5, hits give low values 1 | locus YOR070C, strain gyp1, hits give low values 1.01 | locus YOR080W, strain dia2, hits give low values 0.981 | locus YOR083W, strain WHI5, hits give low values 0.941 | locus YOR106W, strain vam3, hits give low values 0.942 | locus YOR136W, strain idh2, hits give low values 0.979 | locus YOR144C, strain elg1, hits give low values 0.986 | locus YOR184W, strain ser1, hits give low values 0.995 | locus YOR231W, strain MKK1, hits give low values 1.04 | locus YOR265W, strain rbl2, hits give low values 0.982 | locus YOR270C, strain vph1, hits give low values 0.966 | locus YOR290C, strain snf2, hits give low values 0.958 | locus YOR316C, strain cot1, hits give low values 0.982 | locus YPL051W, strain arl3, hits give low values 0.973 | locus YPL055C, strain LGE1, hits give low values 0.992 | locus YPL078C, strain atp4, hits give low values 0.934 | locus YPL106C, strain sse1, hits give low values 0.911 | locus YPL240C, strain hsp82, hits give low values 0.993 | locus YPL256C, strain CLN2, hits give low values 1.02 | locus YPR119W, strain clb2, hits give low values 0.983 | locus YPR141C, strain kar3, hits give low values 0.981 | locus YPR163C, strain tif3, hits give low values 0.98 | locus YPR167C, strain met16, hits give low values 0.985 | strain wtn01, hits give low values 0.955
